Data from PubChem BioAssay (NCATS).
The source made the active and inactive calls. Entries that show only a call come without a potency. The call rests on the fitted dose curve; in most records, active means well fitted inhibition curve with a large enough effect; inconclusive means small, poorly fitted or top-dose-only effect; inactive means no such curve, though single readings can be large or run the other way.

The molecules below were run against Pyruvate kinase (Leishmania mexicana) (UniProt Q27686) (assay: qHTS Validation Assay for Inhibitors of Leishmania Mexicana Pyruvate Kinase (AID 945)). Settings: purified L. mexicana pyruvate kinase, enzyme activity, E451W mutant enzyme; series mostly up to 57.5 µM.
From the text: NIH Molecular Libraries Screening Centers Network [MLSCN]
NIH Chemical Genomics Center [NCGC]
PI names: Malcom Walkinshaw, Hugh Morgan and Linda Gilmore
University of Edinburgh, Edinburgh, UK
Species of Leishmania are responsible for a wide spectrum of diseases throughout the tropics and subtropics, ranging from self-healing ulcers to highly disfiguring lesions and serious, often lethal visceral diseases, such as kala-azar. In Leishmania spp. it has been shown that both sugar uptake and gluconeogenesis are necessary to synthesize sufficient hexose-phosphate required for the production of glycoconjugates and the intracellular polysaccharide mannan which are essential for both replication and virulence of the parasites. Therefore, most of the enzymes participating in glycolysis and gluconeogenesis are expected to be essential (Naderer et al., 2006). The assay described here targets pyruvate kinase from Leishmania mexicania (LmPYK) that was obtained as a highly purified preparation from the University of Edinburgh (E451W mutant was provided). A 1536 well assay protocol was set up and validated by screening the LOPAC library in triplicate as an eight point concentration-titration series using the qHTS platform developed at the NCGC.
NCGC Assay Protocol Summary:
Three uL of substrate mix (final concentrations, 50 mM imidazole pH 7.2, 50 mM KCl, 7 mM MgCl2, 0.5 mM PEP, 0.1 mM ADP, 0.01% Tween 20, 0.05% BSA) was dispensed into white solid medium binding Greiner 1536 well plates. 23 nL of compound were delivered by a pin tool and 1 uL of enzyme mix (final concentration, 0.2 nM LmPYK, 50 mM imidazole pH 7.2, 0.05% BSA) was added. Plates were covered with stainless steel gasket-lined lids and incubated at room temperature for 1 hour. Two uL of detection and kinase stop mix (PKLight, Lonza) was added, and luminescence read by a ViewLux (Perkin Elmer) at 2 second exposure/plate using 2x binning. Controls on each plate were as follows: column 1, sixteen-point titration (1:2 dilutions) in duplicate the LmPK activator LOPAC-C8145 beginning at 57 uM final concentration; column 2, sixteen-point titration (1:2 dilutions) in duplicate activator LOPAC-S4063 beginning at 57 uM final concentration; column 3, column 4 DMSO only. Data were normalized to the neutral control (column 3).
Potency means the concentration at half of the fitted maximal effect.

Sequence of Pyruvate kinase (Leishmania mexicana) (Q27686 2-499 E452W): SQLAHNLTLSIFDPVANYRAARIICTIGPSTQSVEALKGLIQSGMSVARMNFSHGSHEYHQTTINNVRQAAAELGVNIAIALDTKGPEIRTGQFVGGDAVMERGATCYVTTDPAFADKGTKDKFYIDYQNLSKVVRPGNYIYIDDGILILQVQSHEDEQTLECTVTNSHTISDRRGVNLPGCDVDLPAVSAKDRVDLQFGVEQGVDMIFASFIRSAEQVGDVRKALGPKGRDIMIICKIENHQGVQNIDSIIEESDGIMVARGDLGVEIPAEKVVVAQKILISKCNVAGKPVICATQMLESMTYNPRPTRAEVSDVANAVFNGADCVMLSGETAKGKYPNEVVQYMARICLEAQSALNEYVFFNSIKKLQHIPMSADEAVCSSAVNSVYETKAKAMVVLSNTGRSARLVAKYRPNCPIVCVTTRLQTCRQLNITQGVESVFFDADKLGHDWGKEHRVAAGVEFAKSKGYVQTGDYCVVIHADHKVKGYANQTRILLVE

With `Fc1ccc(C(c2ccc(F)cc2)N2CCN(C/C=C\c3ccccc3)CC2)cc1` as the molecule, how does the Potency read?
The Potency was “inactive”.

For `CCCCCCCCCCCCCCCC(=O)O[C@H](CC(=O)O)C[N+](C)(C)C`, which Potency is on record?
Its Potency is “inactive”.

How did the Potency turn out when `CC(C)(C)NC[C@H](O)c1ccc(O)c(CO)c1` was run?
Its Potency is “inactive”.

For `COC(=O)c1c(-c2cc(OC)c(OC)c(OC)c2)c2ccnc(OCc3ncccn3)c2c(=O)n1Cc1ccnc(C)c1`, which Potency is on record?
The Potency was “inactive”.

How did the Potency turn out when `CN(C)c1ccc(/C=C2/C(=O)Nc3ccccc32)cc1` was run?
Its Potency is 3.16 µM (active).

How did the Potency turn out when `CC(C)(C)NC[C@H](O)COc1cccc2[nH]c(=O)[nH]c12` was run?
Its Potency is “inactive”.

How did the Potency turn out when `CC1=C(\C=C/C(C)=C/C=C\C(C)=C\C(=O)O)C(C)(C)CCC1` was run?
The Potency was “inactive”.

With `O=C(O)[C@H]1CN(CCCP(=O)(O)O)CCN1` as the molecule, how does the Potency read?
Its Potency is “inactive”.

How did the Potency turn out when `CCCCOc1cc(C[C@@H]2CNC(=O)N2)ccc1OC` was run?
The Potency was “inactive”.

How did the Potency turn out when `C[C@@H](CCc1ccc(O)cc1)NCCc1ccc(O)c(O)c1` was run?
The Potency was “inactive”.

For `NS(=O)(=O)c1cc2c(cc1Cl)N[C@@H]([C@@H]1C[C@@H]3C=C[C@H]1C3)NS2(=O)=O`, which Potency is on record?
Its Potency is “inactive”.

For `CC(C)NC[C@H](O)c1ccc(NS(C)(=O)=O)cc1`, which Potency is on record?
Its Potency is “inactive”.

Which Potency does the source give for `O=C(NC[C@H]1CCCCN1)c1cc(OCC(F)(F)F)ccc1OCC(F)(F)F` here?
The Potency was “inactive”.

How did the Potency turn out when `CC(C)(C)c1ccc(S(=O)(=O)/C=C\C#N)cc1` was run?
Its Potency is “inactive”.

How did the Potency turn out when `C=CCN1CCc2cc(O)c(O)cc2[C@H](c2ccccc2)C1` was run?
Its Potency is “inactive”.

Which Potency does the source give for `C[C@@](N)(C(=O)O)c1ccc(C(=O)O)cc1` here?
Its Potency is “inactive”.

For `CC(N)=NCCCC[C@H](N)C(=O)O`, which Potency is on record?
Its Potency is “inactive”.

For `N#CC(=C(/N)Sc1ccccc1N)/C(C#N)=C(/N)Sc1ccccc1N`, which Potency is on record?
The Potency was “inactive”.

`C[C@@H]1C[C@@H]2[C@H]3CCC4=CC(=O)C=C[C@]4(C)[C@]3(F)[C@@H](O)C[C@@]2(C)[C@@]1(O)C(=O)CO` was tested. Which Potency did it give?
The Potency was “inactive”.

With `COC(=O)C1=C(C)NC(C)=C([N+](=O)[O-])[C@H]1c1ccccc1C(F)(F)F` as the molecule, how does the Potency read?
Its Potency is “inactive”.

Which Potency does the source give for `CCCn1c(=O)c2[nH]c(-c3ccc(OCC(=O)Nc4ccc(C#N)cc4)cc3)nc2n(CCC)c1=O` here?
Its Potency is “inactive”.

`CN(C)CCCCSC(=N)N` was tested. Which Potency did it give?
The Potency was “inactive”.

With `CNCC[C@H](Oc1ccccc1OC)c1ccccc1` as the molecule, how does the Potency read?
The Potency was “inactive”.

For `O=C1N=C(O)CN1/N=C\c1ccc(-c2ccc([N+](=O)[O-])cc2)o1`, which Potency is on record?
The Potency was “inactive”.

With `Cc1cccc(/C=C\c2ccccc2)n1` as the molecule, how does the Potency read?
Its Potency is 15.8 µM (active).

Which Potency does the source give for `S=C(S)O[C@@H]1C[C@@H]2C[C@H]1[C@@H]1CCC[C@H]21` here?
Its Potency is “inactive”.

How did the Potency turn out when `CCN(Cc1ccncc1)C(=O)[C@@H](CO)c1ccccc1` was run?
The Potency was “inactive”.

`C#C[C@]1(O)CC[C@H]2[C@H]3CCC4=Cc5oncc5C[C@]4(C)[C@@H]3CC[C@]21C` was tested. Which Potency did it give?
The Potency was “inactive”.

`COc1cc2c(cc1C(F)(F)F)N(C(=O)Nc1cc(F)cc(-c3cccnc3)c1)CC2` was tested. Which Potency did it give?
The Potency was “inactive”.

For `O=C1CC[C@H](N2C(=O)c3ccccc3C2=O)C(=O)N1`, which Potency is on record?
Its Potency is “inactive”.

With `C[C@]12CC3CC(N)(C1)C[C@@](C)(C3)C2` as the molecule, how does the Potency read?
Its Potency is “inactive”.

`COc1ccccc1N1CCN(C[C@@H](O)COc2cccc3ccccc23)CC1` was tested. Which Potency did it give?
The Potency was “inactive”.

`C=C[C@H](N)CCC(=O)O` was tested. Which Potency did it give?
The Potency was “inactive”.

With `NC(N)=NN=Cc1c(Cl)cccc1Cl` as the molecule, how does the Potency read?
Its Potency is “inactive”.

With `CCn1ccnc1C[C@@H]1COc2ccccc2O1` as the molecule, how does the Potency read?
The Potency was “inactive”.

Which Potency does the source give for `CSc1ccc2c(c1)[C@H](N1CCN(C)CC1)Cc1ccccc1S2` here?
The Potency was “inactive”.

Which Potency does the source give for `COc1cc2nc(N3CCN(C(=O)[C@H]4CCCO4)CC3)nc(N)c2cc1OC` here?
The Potency was “inactive”.

For `C[C@@H]1CCN=C(N)S1`, which Potency is on record?
The Potency was “inactive”.

Which Potency does the source give for `COCCOC(=O)C1=C(C)NC(C)=C(C(=O)OC(C)C)[C@@H]1c1cccc([N+](=O)[O-])c1` here?
The Potency was “inactive”.

For `CC[C@H](C)N(C)C(=O)c1cc2ccccc2c(-c2ccccc2Cl)n1`, which Potency is on record?
The Potency was “inactive”.
